Measurements from PubChem BioAssay AID1159580 (chemical genetic matrix, 2015).
About 2,000 (36%) of roughly 5,500 compounds were called active. About 18% were inconclusive and are not listed. Rule as the data show it: active = normalized growth mostly below about 0.91 (no sharp cut-off); inconclusive = no clear call, values can overlap the other calls; inactive = mostly above about 0.92. Some of the results follow.

Assay: chemical genetic growth profiling, strain panel (AID 1159580);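 also: tested at 20 µM; growth read once vehicle control cultures reached saturation at 30 °C; 1 = growth at the plate median or of vehicle wells; lower values mean less growth of the strain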
Conditions: S. cerevisiae deletion strains, growth OD

Measured: normalized growth

COCCCOc1ccnc(CS(=O)c2nc3ccccc3[nH]2)c1C (stereo not drawn)
inactive: locus YHR030C, strain SLT2, hits give low values 0.94 | locus YHR079C, strain IRE1, hits give low values 0.93 | locus YJL095W, strain BCK1, hits give low values 0.913 | locus YJR066W, strain TOR1, hits give low values 0.907 | locus YLR113W, strain HOG1, hits give low values 0.909 | locus YNL183C, strain NPR1, hits give low values 0.879 | locus YOR231W, strain MKK1, hits give low values 0.93 | locus YPL256C, strain CLN2, hits give low values 0.897
